Screening data (PubChem BioAssay)
SENP6 block: SENP6 protease inhibition; AID 2599; Q9GZR1; Recombinant SENP6 catalytic domain, aminoluciferin luminescence; inhibition, % at 10 µM; 330,000 tested, 1.8% active;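 active means inhibition above about 50% at the single tested dose, limit read from the data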
Target sequence (Q9GZR1 628-1112 limits assumed): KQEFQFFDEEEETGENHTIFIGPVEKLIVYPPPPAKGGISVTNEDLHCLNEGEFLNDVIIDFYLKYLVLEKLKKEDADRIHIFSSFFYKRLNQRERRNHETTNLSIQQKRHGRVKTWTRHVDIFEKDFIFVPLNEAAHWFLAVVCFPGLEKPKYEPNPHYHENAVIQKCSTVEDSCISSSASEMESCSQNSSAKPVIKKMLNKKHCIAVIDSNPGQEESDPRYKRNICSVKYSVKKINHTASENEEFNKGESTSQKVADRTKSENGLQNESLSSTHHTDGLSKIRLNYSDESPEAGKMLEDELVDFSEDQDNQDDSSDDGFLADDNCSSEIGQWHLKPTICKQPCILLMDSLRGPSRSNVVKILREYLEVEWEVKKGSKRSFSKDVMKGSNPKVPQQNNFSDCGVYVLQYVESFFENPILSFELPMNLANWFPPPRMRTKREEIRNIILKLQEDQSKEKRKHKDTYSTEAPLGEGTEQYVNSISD
SENP8 block-1: blocks the human protease SENP8 | Q96LD8 | purified SENP8, Z-RLRGG-aminoluciferin cleavage, luminescence | inhibition, % at 10 µM | 330,000 tested, 1.2% active; in the data active means inhibition above about 50%
Target sequence (Q96LD8 whole entry, looked up): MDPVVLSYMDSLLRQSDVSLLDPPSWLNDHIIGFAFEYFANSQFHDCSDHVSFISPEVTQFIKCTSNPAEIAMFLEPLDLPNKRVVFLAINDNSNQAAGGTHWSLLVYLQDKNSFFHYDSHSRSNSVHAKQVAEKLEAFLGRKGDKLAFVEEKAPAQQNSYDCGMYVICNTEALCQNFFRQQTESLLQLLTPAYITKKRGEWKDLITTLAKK
SENP7 block: inhibitors of human SENP7 protease; inhibition, % at 5 µM; recombinant SENP7, Z-RLRGG-aminoluciferin luminescence, 40 min; Q9BQF6; 330,000 tested, 1.5% active;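 active means inhibition above about 50% at the single test dose, limit read from the data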
HSP90 inh: blocks HSP90-mediated luciferase refolding in reticulocyte lysate; Rabbit reticulocyte lysate, luciferase refolding luminescence, 3 h; inhibition, % at 5.6 µM; 290,000 tested, 0.91% active; AID 1789;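 active means inhibition above the screen-wide mean plus 3 SD, computed separately per campaign, cut at about 16% in these data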;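 further: inhibitors lower the luminescence because luciferase stays unfolded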
SENP8 block-2: inhibitors of human SENP8 protease | Q96LD8 | recombinant SENP8, Nedd8 substrate fluorescence | AID 602440 | inhibition, % at 20 µM | 360,000 tested, 0.64% active; in the data active means inhibition mostly above about 40%, no sharp cut-off; inactive means mostly below about 27%
LGR2 antag: Drosophila LGR2 receptor signaling inhibition | HEK293 LGR2, CRE-luciferase, bursicon-stimulated, 4 h | inhibition, % at 9.99 µM | 380,000 tested, 0.35% active;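 active means drop in luminescence signal, shown as inhibition above about 50% in the replicate tests, limit read from the data, passing the limit was not always enough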;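 further: agonist challenge used bursicon conditioned medium at about half maximal strength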
SENP8 inh conf: SENP8 (human) inhibition, single concentration confirmation; shares compounds with SENP8 block-2; purified SENP8, Nedd8-AMC/pro-Nedd8 cleavage fluorescence, 30 min; inhibition, % at 25 µM; 1,400 tested, 15% active; AID 624319; in the data active means inhibition mostly above about 39%, no sharp cut-off; inactive means mostly below about 34%
Large screens that a line does not name were inactive (follow-up assays come after a bar, where shown). Rows were chosen to be rich in hits. Some 2.3% of all compounds tested hit in one or more screens of this group.

COc1ncccc1-c1nnn(-c2ccc(Cl)c(Cl)c2)n1	none
CCC(=O)N(C)C[C@@H]1Oc2ncc(-c3ccccc3OC)cc2C(=O)N([C@H](C)CO)C[C@H]1C	none (no result: SENP6 block, SENP8 block-1, SENP7 block, HSP90 inh, SENP8 block-2)
COc1ccc(CN(C)C[C@@H]2Oc3c(NS(=O)(=O)c4ccc(C)cc4)cccc3C(=O)N([C@H](C)CO)C[C@@H]2C)cc1	none (no result: SENP6 block, SENP8 block-1, SENP7 block, HSP90 inh, SENP8 block-2)
O=C1CSC2=NCN(c3ccc4c(c3)OCO4)CN12	none (no result: LGR2 antag)
CCNC(=O)O/N=C1\CCCCC1c1ccc([N+](=O)[O-])cc1[N+](=O)[O-] (stereo not drawn)	SENP8 block-2 41 | SENP8 inh conf 48
COc1cccc(NC(=O)N2C[C@@H](O)COC[C@H]3O[C@@H](CC(=O)NC4CCC4)CC[C@@H]32)c1	none (no result: SENP6 block, SENP8 block-1, SENP7 block, HSP90 inh, SENP8 block-2)
C=CCn1c(C)cc(C(=O)CSc2nnc(NC(C)C)s2)c1C	SENP8 block-2 44 (no result: LGR2 antag) | SENP8 inh conf inactive
C=CCc1ccc(OC)c(OC)c1	SENP8 block-2 52 (no result: LGR2 antag) | SENP8 inh conf inactive
O=c1[nH]nc(CNc2ccc(O)cc2)c2ccccc12	SENP8 block-2 114 (no result: LGR2 antag) | SENP8 inh conf inactive
Cc1ccc(C(=O)N/C(=C/c2ccc(-c3cccc([N+](=O)[O-])c3)o2)C(=O)NC(C)C)cc1	SENP8 block-2 47 (no result: LGR2 antag) | SENP8 inh conf inactive
COCC(=O)N1C[C@@H](C)[C@@H](OC)CN(C)C(=O)c2cc(NC(=O)c3cc(C)on3)ccc2OC[C@H]1C	none (no result: SENP6 block, SENP8 block-1, SENP7 block, HSP90 inh, SENP8 block-2)
COc1cccc2oc3cc(C#Cc4ccccn4)ccc3c(=O)c12	none (no result: SENP8 block-2)
COc1cc(CCC(O)CC(=O)CCc2ccccc2)ccc1O (stereo not drawn)	SENP8 block-2 45.7 | SENP8 inh conf inactive
Cc1ccc(NC2=C(C(=O)c3ccccc3)N(C)S(=O)(=O)c3ccccc32)cc1	SENP8 block-2 46 (no result: LGR2 antag) | SENP8 inh conf inactive
C[C@H](CO)N1C[C@H](C)[C@@H](CN(C)Cc2cccc(F)c2)Oc2ncc(C#C[C@@H](C)O)cc2C1=O	none (no result: SENP6 block, SENP8 block-1, SENP7 block, HSP90 inh, SENP8 block-2)
O=C(C[C@@H]1C[C@@H]2c3cc(NC(=O)c4ccc5c(c4)OCO5)ccc3O[C@@H]2[C@@H](CO)O1)NCc1cc(F)ccc1F	none (no result: SENP6 block, SENP8 block-1, SENP7 block, HSP90 inh, SENP8 block-2)
COc1ccc(CCNC(=O)C2CCN(S(=O)(=O)c3cnc[nH]3)CC2)cc1OC	SENP8 block-2 40.1 | SENP8 inh conf inactive
COc1ccc(OS(=O)(=O)c2c(C)noc2C)cc1	SENP8 block-2 48 | SENP8 inh conf inactive
Cc1cc(C(=O)N/N=C/c2ccc([N+](=O)[O-])o2)c(C)o1	SENP8 block-2 42.2 | SENP8 inh conf inactive
C=CCN1C=CC(=CC=C(C#N)C#N)C=C1	SENP8 block-2 56 | SENP8 inh conf inactive
Nc1ccc2ncccc2c1	none
NC(=S)NCc1cccnc1	none
CCOC(=O)CN1C(=O)S/C(=C/c2ccc(O)c([N+](=O)[O-])c2)C1=O	SENP8 block-2 48 | SENP8 inh conf inactive
CO[C@@H]1CN(C)C(=O)c2ccc(NC(C)=O)cc2OC[C@H](C)N(C(=O)CC2CC2)C[C@H]1C	none (no result: SENP6 block, SENP8 block-1, SENP7 block, HSP90 inh, SENP8 block-2)
CC(C)NC(=O)Nc1ccc2c(c1)C(=O)N([C@@H](C)CO)C[C@@H](C)[C@H](CN(C)C(=O)Cc1ccccc1)OCCCC[C@@H](C)O2	none (no result: SENP6 block, SENP8 block-1, SENP7 block, HSP90 inh, SENP8 block-2)
CC(C)C(=O)Nc1ccc2c(c1)C(=O)N(C)[C@@H]1CC[C@H](CC(=O)NCc3ccc(F)cc3)O[C@H]1CO2	none (no result: SENP6 block, SENP8 block-1, SENP7 block, HSP90 inh, SENP8 block-2)
CC(=O)N1CCN(C(=O)CCC(=O)O)CC1	SENP8 block-2 54 | SENP8 inh conf inactive
CCCCCCN1C=CC=C/C1=C/C=C(C#N)C#N	SENP8 block-2 50 | SENP8 inh conf inactive
COc1ccc(-c2nnc(SC)nc2-c2ccc(OC)c([N+](=O)[O-])c2)cc1[N+](=O)[O-]	SENP8 block-2 49 (no result: HSP90 inh) | SENP8 inh conf inactive
Cc1ccc(C(=O)c2coc3cc([N+](=O)[O-])c(O)c([N+](=O)[O-])c23)cc1	SENP8 block-2 47 | SENP8 inh conf inactive
CCN(CC)C(=O)c1ccc(COc2ccccc2Cl)cc1	none (no result: LGR2 antag)
O=c1cc(-c2ccc([N+](=O)[O-])cc2)c2cc3c(cc2[nH]1)OCCO3	SENP8 block-2 41.9 | SENP8 inh conf inactive
O=C(C1CCN(S(=O)(=O)c2cnc[nH]2)CC1)N1CCc2ccccc2C1	SENP8 block-2 41.6 (no result: LGR2 antag) | SENP8 inh conf inactive
C/C=C/c1ccc([C@H]2[C@H](CO)N3C(=O)CN(Cc4ccc(C(=O)OC)cc4)C[C@@H]23)cc1	none (no result: SENP6 block, SENP8 block-1, SENP7 block, HSP90 inh, SENP8 block-2)
C(=N\NC1=Nc2cccc3cccc1c23)/c1cccnc1	SENP8 block-2 51 | SENP8 inh conf inactive
CCOC(=O)c1ccc(N2C(=O)Cc3ccccc3C2=O)cc1	SENP8 block-2 63.2 | SENP8 inh conf 27.4
CO[C@H]1CN(C)C(=O)c2cc(NC(=O)Nc3cccc(F)c3)ccc2OC[C@@H](C)N(C(C)=O)C[C@H]1C	none (no result: SENP6 block, SENP8 block-1, SENP7 block, HSP90 inh, SENP8 block-2)
CCC(C)NCCOc1ccc(C)cc1[N+](=O)[O-] (stereo not drawn)	SENP8 block-2 40 (no result: SENP6 block, SENP8 block-1, SENP7 block) | SENP8 inh conf inactive
O=C(Oc1ccc(C(=S)N2CCCCC2)cc1)c1ccccc1F	none
O=C1Cc2ccccc2C(=O)N1c1ccc(F)cc1Cl	SENP8 block-2 72 | SENP8 inh conf 50
CC(C)C#Cc1cnc2c(c1)C(=O)N([C@@H](C)CO)C[C@H](C)[C@@H](CN(C)Cc1cncnc1)O2	none (no result: SENP6 block, SENP8 block-1, SENP7 block, HSP90 inh, SENP8 block-2)
CC(C)C1NCCc2c1sc1ccccc21 (stereo not drawn)	SENP8 block-2 43 (no result: HSP90 inh, LGR2 antag) | SENP8 inh conf inactive
CC(=O)Nc1ccc(C(=O)O)cc1	SENP8 block-2 46 (no result: HSP90 inh) | SENP8 inh conf inactive
CNC(=O)C[C@H]1CC[C@@H]2[C@H](COC[C@H](O)CN2S(=O)(=O)c2ccc(Oc3ccccc3)cc2)O1	none (no result: SENP6 block, SENP8 block-1, SENP7 block, HSP90 inh, SENP8 block-2)
O=C(NCC1CC1)[C@H]1[C@H](CO)[C@H]2Cn3c(cccc3=O)[C@@H]1N2C(=O)c1ccc(F)cc1	none (no result: SENP6 block, SENP8 block-1, SENP7 block, HSP90 inh, SENP8 block-2)
COc1ccc(S(=O)(=O)Nc2ccc3c(c2)C(=O)N([C@@H](C)CO)C[C@H](C)[C@@H](CN(C)Cc2ccncc2)OCCCC[C@@H](C)O3)cc1	none (no result: SENP6 block, SENP8 block-1, SENP7 block, HSP90 inh, SENP8 block-2)
COc1cc(=O)n(C)c2ccccc12	none
CC1(c2ccccc2)CC(C)(C)n2c(O)c(C3=NC(=S)NC3=O)c3cccc1c32 (stereo not drawn)	SENP8 block-2 50 | SENP8 inh conf inactive
CCOc1ccc(Br)cc1C1=NN(C(C)=O)C(c2ccc([N+](=O)[O-])s2)O1 (stereo not drawn)	SENP8 block-2 59.8 | SENP8 inh conf 56.1
